The source of these data is PubChem BioAssay (Tox21).

The structures appear in SMILES notation. Values without a mark were called inactive. Records with an inconclusive call do not appear. Calls of active or inactive are those of the source. Calls follow the shape of the dose curve; as a rule, active = well fitted curve in the direction sought with a large enough effect in the repeat runs; inconclusive = weak or mixed curves; inactive = no such curve, though single readings can be large; an effect the other way counts as inactive or inconclusive.

Assay [1] can be described thus: Caspase-3/7 induction in HepG2 cells by small molecules, qHTS assay (AID 1346978). Also: nearly all actives have a fitted effect of over 15% in size. The procedure, abridged: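 Wild-type HepG2 cells, 2,000/well, settled 5 hr at 37 C and 5% CO2, then compound-treated for 17 hr; caspase-3/7 activity read by luminescent Caspase-Glo 3/7 after 30 min at room temperature.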
The nature of assay [2]: Caspase-3/7 induction in CHO-K1 cells by small molecules, qHTS cell viability counter screen (AID 1346979). Also: nearly all actives have a fitted effect of over 35% in size. Also: potency is read from the fitted curve at half-maximal effect. The procedure, abridged: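 Wild-type CHO-K1 cells were seeded at 1,500 per well, rested 5hr at 37 C, then exposed to compounds in DMSO. After 16hr, CellTiter-Fluor reagent was added and fluorescence read 1hr later as the viability measure.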
Assay [3] can be described thus: Caspase-3/7 induction in CHO-K1 cells by small molecules, qHTS assay (AID 1346980). Also: nearly all actives have a fitted effect of over 15% in size. The procedure, abridged: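 Wild-type CHO-K1 cells exposed to compounds for 17hr at 37 C, 5% CO2. Caspase-3/7 activity then measured by Caspase-Glo 3/7 luminescence after 30min at room temperature.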
Assay [4] can be described thus: Caspase-3/7 induction in HepG2 cells by small molecules, qHTS cell viability counter screen (AID 1346981). Also: nearly all actives have a fitted effect of over 30% in size. Also: potency is read from the fitted curve at half-maximal effect. The procedure, abridged:
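In this quantitative HTS counter screen, compounds delivered in DMSO were left on unmodified HepG2 cells for 16 hr at 37 C. Viability was then determined fluorometrically with CellTiter-Fluor, in parallel with caspase-3/7 induction in the same wells.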

Assay [5] deals with Nuclear receptor subfamily 1 group I member 2 (Homo sapiens) (UniProt O75469). As to the kind of experiment: Human pregnane X receptor (PXR) small molecule agonists, qHTS assay (AID 1346982). Also: nearly all actives have a fitted effect of over 35% in size. Also: potency is read from the fitted curve at half-maximal effect. In a few lines:
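Reporter HepG2 cells expressing PXR-Luc are cultured in charcoal-stripped FBS (5%), treated with compounds for 24 hr at 37 C, and assayed by ONE-Glo luminescence after 30 min at room temperature.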

In assay [6] the target is Cytochrome P450 2C19 (Homo sapiens) (UniProt P33261). Description: Cytochrome P450 Family 2 Subfamily C Member 19 (CYP2C19) small molecule antagonists: luciferase reporter qHTS assay (AID 1671197). Also: nearly all actives have a fitted effect of over 65% in size. Also: potency is read from the fitted curve at half-maximal effect. In a few lines:
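P450-Glo CYP2C19 screening system; proluciferin substrate; DMSO compound stocks; 10 min RT preincubation; NADPH regeneration, 1 h at 37C; luciferin detection reagent, 20 min RT; luminescence as RLU.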

The target in assay [7] is Cytochrome P450 1A2 (Homo sapiens) (UniProt P05177). As to the kind of experiment: Cytochrome P450 Family 1 Subfamily A Member 2 (CYP1A2) small molecule antagonists: luciferase reporter qHTS assay (AID 1671199). Also: nearly all actives have a fitted effect of over 50% in size. Also: potency is read from the fitted curve at half-maximal effect. The procedure, abridged:
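Steps: enzyme-substrate mix dispensed; test compounds and furafylline control pinned in; 10 min room temperature; NADPH regeneration solution added, 1 h; reaction stopped with luciferin detection reagent; luminescence read after 20 min.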

Assay [8] has as its target Voltage-gated inwardly rectifying potassium channel KCNH2 (Homo sapiens) (UniProt Q12809). As to the kind of experiment: Human Ether-a-go-go-Related Gene (hERG) channel small molecule antagonists: fluorescence cell-based qHTS assay (AID 1671200). Also: nearly all actives have a fitted effect of over 50% in size. Also: potency is read from the fitted curve at half-maximal effect. In a few lines: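 U2OS cells expressing the channel were plated at 1000 cells/well, incubated overnight at 37 C, then loaded with FluxOR II thallium-sensitive dye for 1 h at room temperature in the dark, with a further 10 min at room temperature before stimulation.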

Assay [9] concerns the target Cytochrome P450 3A4 (Homo sapiens) (UniProt P08684). Description: Cytochrome P450 Family 3 Subfamily A Member 4 (CYP3A4) small molecule antagonists: luciferase reporter qHTS assay (AID 1671201). Also: nearly all actives have a fitted effect of over 50% in size. Also: potency is read from the fitted curve at half-maximal effect. In a few lines: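 P450-Glo CYP3A4 system with proluciferin substrate; compounds preincubated 10 min RT with enzyme-substrate mix, then NADPH regeneration added for 1 h RT. Detection reagent 20 min, luminescence read as relative luminescence units.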

Assay [10] concerns the target Nuclear receptor subfamily 1 group I member 2 (Rattus norvegicus) (UniProt Q9R1A7). As to the kind of experiment: Rat pregnane X receptor (rPXR) activation by small molecules, qHTS assay (AID 1346983). Also: nearly all actives have a fitted effect of over 20% in size. To be noted: rPXR luciferase reporter cells, One-Glo luminescence, 24 h; max activation: stronger effect = higher value. In a few lines:
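Cell-based rPXR activation assay: rPXR cells, 2,000 per well, rested 5hr at 37 C, then exposed to compounds in DMSO for 24 hr at 37 C. Luciferase activity read by One-Glo luminescence after 30 min at room temperature.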

Assay [11] has as its target Nuclear receptor subfamily 1 group I member 2 (Homo sapiens) (UniProt O75469). Description: CYP3A4 induction through human pregnane X receptor (PXR) by small molecules, qHTS assay (AID 1346984). Also: nearly all actives have a fitted effect of over 40% in size. Also: potency is read from the fitted curve at half-maximal effect. The procedure, abridged:
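Induction measured in HepG2-based DPX-2 cells co-expressing human PXR and a CYP3A4 promoter-driven luciferase. After a 24-hour compound exposure, cells received CYP3A4 luciferin substrate at 3uM final for 3 hours, and light output was then recorded.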

A short description of assay [12]: Human pregnane X receptor (PXR) small molecule agonists, qHTS cell viability counter screen (AID 1346977). Also: nearly all actives have a fitted effect of over 50% in size. Also: potency is read from the fitted curve at half-maximal effect. In a few lines:
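PXR-Luc HepG2 cells in medium with 5% charcoal-stripped FBS were pre-incubated 5hr, then exposed to compounds for 24hr at 37C. Viability was read in the same wells by CellTiter-Fluor fluorescence, reagent added after 23hr with a 1hr incubation.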

Assay [13] has as its target Cytochrome P450 2D6 (Homo sapiens) (UniProt P10635). Description: Cytochrome P450 Family 2 Subfamily D Member 6 (CYP2D6) small molecule antagonists: luciferase reporter qHTS assay (AID 1671196). Also: nearly all actives have a fitted effect of over 50% in size. Also: potency is read from the fitted curve at half-maximal effect. In a few lines:
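Test chemicals meet CYP2D6 plus proluciferin substrate (10 min, RT); NADPH regenerating solution then drives turnover for 1 h. Detection reagent halts the reaction; luminescence measured after 20 min.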

The target in assay [14] is Cytochrome P450 2C9 (Homo sapiens) (UniProt P11712). Description: Cytochrome P450 Family 2 Subfamily C Member 9 (CYP2C9) small molecule antagonists: luciferase reporter qHTS assay (AID 1671198). Also: nearly all actives have a fitted effect of over 50% in size. Also: potency is read from the fitted curve at half-maximal effect. In a few lines: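 P450-Glo proluciferin substrate with CYP2C9 enzyme; 10 min RT preincubation, then NADPH regeneration 1 h at 37C; luciferin detection reagent 20 min RT, luminescence in relative luminescence units.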
Cytochrome P450 2C9 (Homo sapiens), sequence (P11712 whole entry, looked up): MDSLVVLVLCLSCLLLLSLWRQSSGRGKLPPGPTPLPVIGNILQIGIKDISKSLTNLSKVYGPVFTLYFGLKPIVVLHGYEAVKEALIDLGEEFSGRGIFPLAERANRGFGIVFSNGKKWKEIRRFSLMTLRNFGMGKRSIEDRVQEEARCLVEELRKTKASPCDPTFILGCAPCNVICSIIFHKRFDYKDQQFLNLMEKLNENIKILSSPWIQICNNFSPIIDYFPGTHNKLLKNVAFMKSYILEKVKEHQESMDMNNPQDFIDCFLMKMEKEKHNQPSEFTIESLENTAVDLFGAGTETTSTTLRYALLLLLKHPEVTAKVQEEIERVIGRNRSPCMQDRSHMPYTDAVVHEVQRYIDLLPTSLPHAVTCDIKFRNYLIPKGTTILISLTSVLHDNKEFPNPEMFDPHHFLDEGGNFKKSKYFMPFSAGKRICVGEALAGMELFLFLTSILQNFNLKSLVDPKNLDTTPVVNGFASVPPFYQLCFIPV
% is scaled to controls: 0 for no effect and ±100 for the full control effect.

Cytochrome P450 1A2 (Homo sapiens), sequence (P05177 whole entry, looked up): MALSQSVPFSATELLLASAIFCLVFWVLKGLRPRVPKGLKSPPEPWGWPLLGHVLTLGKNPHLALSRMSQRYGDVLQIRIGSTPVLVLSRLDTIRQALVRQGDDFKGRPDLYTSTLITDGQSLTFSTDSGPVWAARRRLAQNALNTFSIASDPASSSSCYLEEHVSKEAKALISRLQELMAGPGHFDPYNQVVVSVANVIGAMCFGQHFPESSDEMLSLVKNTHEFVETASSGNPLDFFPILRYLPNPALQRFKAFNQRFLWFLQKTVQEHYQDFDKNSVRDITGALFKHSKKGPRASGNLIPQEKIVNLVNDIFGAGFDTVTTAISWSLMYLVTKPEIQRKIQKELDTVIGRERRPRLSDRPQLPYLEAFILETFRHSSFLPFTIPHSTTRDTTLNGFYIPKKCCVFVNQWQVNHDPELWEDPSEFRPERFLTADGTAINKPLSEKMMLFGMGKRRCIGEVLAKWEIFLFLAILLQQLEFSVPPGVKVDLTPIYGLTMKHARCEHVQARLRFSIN
Cytochrome P450 2D6 (Homo sapiens), sequence (P10635 whole entry, looked up): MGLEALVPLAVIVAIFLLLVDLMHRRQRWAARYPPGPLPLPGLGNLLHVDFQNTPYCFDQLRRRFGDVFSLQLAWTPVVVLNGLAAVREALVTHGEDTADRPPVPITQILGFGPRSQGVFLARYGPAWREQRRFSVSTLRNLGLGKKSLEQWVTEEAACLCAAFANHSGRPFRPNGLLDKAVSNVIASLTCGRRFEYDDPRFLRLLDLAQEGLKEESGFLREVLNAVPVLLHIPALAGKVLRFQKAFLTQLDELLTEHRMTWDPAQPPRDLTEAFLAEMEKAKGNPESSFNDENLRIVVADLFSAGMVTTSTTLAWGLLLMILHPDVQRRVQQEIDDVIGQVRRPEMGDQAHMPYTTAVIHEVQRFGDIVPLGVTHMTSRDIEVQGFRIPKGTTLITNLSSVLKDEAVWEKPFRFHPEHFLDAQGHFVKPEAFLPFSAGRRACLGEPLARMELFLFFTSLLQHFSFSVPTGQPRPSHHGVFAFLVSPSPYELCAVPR
Voltage-gated inwardly rectifying potassium channel KCNH2 (Homo sapiens), sequence (Q12809 whole entry, looked up): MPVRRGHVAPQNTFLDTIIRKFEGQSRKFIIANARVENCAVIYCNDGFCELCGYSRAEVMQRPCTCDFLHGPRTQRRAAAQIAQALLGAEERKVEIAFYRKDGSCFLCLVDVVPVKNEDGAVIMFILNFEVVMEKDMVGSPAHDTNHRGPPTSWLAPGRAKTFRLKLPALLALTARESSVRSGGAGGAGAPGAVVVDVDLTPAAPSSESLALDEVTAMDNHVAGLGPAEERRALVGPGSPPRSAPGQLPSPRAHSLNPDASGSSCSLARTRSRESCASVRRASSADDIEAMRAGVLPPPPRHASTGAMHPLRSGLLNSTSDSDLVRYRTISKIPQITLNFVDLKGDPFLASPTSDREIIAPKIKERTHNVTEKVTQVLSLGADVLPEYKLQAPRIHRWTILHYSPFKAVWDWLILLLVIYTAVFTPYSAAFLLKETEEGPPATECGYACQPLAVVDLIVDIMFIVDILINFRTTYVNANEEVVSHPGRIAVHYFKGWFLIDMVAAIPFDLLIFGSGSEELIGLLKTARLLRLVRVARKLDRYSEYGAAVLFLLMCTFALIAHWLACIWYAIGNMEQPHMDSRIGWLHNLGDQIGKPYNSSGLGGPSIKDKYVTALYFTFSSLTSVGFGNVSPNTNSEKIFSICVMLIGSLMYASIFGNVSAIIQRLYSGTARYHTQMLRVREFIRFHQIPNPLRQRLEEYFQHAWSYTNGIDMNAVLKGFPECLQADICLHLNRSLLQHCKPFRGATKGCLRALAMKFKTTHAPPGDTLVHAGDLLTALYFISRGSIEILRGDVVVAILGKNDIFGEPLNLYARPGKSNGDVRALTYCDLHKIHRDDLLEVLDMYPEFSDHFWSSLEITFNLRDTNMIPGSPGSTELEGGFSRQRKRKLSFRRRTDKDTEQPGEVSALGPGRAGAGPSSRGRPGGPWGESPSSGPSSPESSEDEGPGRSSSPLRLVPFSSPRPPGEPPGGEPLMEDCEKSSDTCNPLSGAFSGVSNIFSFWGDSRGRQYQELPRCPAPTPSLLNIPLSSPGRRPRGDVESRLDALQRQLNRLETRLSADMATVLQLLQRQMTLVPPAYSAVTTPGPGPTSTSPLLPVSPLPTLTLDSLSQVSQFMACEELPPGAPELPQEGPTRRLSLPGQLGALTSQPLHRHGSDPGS
Cytochrome P450 2C19 (Homo sapiens), sequence (P33261 whole entry, looked up): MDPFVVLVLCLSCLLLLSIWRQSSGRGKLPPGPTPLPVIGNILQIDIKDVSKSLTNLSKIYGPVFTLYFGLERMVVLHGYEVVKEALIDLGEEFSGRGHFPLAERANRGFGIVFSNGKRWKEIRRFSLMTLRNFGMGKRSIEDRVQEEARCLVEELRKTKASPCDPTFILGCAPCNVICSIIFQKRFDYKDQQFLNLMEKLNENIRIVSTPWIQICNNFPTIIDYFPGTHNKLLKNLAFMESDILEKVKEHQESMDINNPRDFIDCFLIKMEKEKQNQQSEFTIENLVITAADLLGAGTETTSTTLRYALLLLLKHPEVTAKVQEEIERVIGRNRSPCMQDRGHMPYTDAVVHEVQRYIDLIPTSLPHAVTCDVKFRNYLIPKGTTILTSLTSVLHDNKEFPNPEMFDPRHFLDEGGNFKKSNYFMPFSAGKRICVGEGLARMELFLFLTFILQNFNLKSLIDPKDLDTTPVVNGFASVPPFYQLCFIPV
Nuclear receptor subfamily 1 group I member 2 (Rattus norvegicus), sequence (Q9R1A7 whole entry, looked up): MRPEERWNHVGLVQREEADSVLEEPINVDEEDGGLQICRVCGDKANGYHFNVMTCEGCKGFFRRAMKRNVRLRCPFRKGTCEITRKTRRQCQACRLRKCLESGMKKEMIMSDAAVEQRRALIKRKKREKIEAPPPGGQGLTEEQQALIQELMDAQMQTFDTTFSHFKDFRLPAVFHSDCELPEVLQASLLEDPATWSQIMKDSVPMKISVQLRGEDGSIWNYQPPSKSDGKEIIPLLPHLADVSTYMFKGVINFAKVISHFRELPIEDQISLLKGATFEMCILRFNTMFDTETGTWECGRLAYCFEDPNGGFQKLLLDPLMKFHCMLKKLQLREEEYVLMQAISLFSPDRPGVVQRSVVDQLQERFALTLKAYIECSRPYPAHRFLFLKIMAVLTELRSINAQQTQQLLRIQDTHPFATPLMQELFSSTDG
Nuclear receptor subfamily 1 group I member 2 (Homo sapiens), sequence (O75469 whole entry, looked up): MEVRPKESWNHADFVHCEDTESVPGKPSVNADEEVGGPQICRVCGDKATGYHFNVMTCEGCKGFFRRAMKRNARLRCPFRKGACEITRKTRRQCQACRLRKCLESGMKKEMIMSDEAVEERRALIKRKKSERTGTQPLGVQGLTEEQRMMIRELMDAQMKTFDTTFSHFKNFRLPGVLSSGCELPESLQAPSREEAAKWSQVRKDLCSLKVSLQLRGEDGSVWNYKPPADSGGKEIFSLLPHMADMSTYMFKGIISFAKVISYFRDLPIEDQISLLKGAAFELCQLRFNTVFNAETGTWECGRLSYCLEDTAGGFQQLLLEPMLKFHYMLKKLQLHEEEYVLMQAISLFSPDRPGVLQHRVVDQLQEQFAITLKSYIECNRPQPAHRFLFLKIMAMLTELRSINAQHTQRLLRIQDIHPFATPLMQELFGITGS
Cytochrome P450 3A4 (Homo sapiens), sequence (P08684 whole entry, looked up): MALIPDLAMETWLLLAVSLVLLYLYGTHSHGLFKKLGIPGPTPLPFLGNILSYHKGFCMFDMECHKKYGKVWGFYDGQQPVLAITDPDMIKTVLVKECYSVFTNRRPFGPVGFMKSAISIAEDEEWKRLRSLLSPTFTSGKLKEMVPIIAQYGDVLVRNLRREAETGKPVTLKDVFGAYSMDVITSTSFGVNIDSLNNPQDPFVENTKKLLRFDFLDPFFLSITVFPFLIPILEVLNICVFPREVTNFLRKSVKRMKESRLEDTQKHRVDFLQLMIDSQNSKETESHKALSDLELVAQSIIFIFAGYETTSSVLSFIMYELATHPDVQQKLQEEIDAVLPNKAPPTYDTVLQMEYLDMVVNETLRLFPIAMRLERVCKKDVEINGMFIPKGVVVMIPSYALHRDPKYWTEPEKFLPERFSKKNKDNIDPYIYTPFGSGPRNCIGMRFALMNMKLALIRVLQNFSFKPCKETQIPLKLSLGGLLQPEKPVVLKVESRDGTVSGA

Consider `O=c1[nH]nc(-c2ccc([N+](=O)[O-])o2)o1`, for which the Potency entry in [1], in assay [3], in assay [8] and in [9] was “inactive” in each case. The Potency in assay [2] is 61.1 µM (active); in assay [4] it was 54.5 µM (active); in [5], 61.1 µM (active); in assay [6] it was 79.6 µM (active); in [7], 31.7 µM (active).
For the molecule `O=C1c2ccccc2C(=O)c2c1ccc(O)c2O`, the Potency entry in [1], in [3], in [5], in [6], in assay [8] and in [9] was “inactive” throughout. The Potency is 23.7 µM (active) in assay [2] and 14.1 µM (active) in [11]. Moreover, the max activation in assay [10] is 0.447%.
Consider `CCOc1ccc(NC(C)=O)cc1N`, for which the Potency result in [12], in assay [1], in [3], in [4] and in assay [8] was “inactive” in each case. Moreover, the values for the Potency in assay [5] and in assay [6] were 31.1 µM (active) and 36.1 µM (active), respectively.
For `N#CCCCC(C#N)CCC#N` (stereo unspecified), the Potency result in assay [1], in [2], in assay [3], in [4], in assay [5] and in [13] was “inactive” in each case. Also, the Potency entry in assay [6], in [7] and in assay [8] was “inactive” in each case.
Regarding `CCc1ccc(C(=O)C(C)CN2CCCCC2)cc1` (stereo unspecified), the Potency result in assay [12], in assay [1], in assay [3], in assay [14], in [7] and in assay [8] was “inactive” throughout. In addition, the Potency entry in assay [9] was “inactive”. For the same molecule, the max activation in assay [10] is -6.71%. Also, the Potency was 0.49 µM (active) in assay [13] and 4.9 µM (active) in assay [6].
Regarding `Cc1ccc(NC(=O)c2ccc(CN3CCN(C)CC3)cc2)cc1Nc1nccc(-c2cccnc2)n1`, the Potency in [12] is 23.7 µM (active). For the same molecule, the Potency entry in assay [1], in [3], in assay [13], in assay [6], in [14] and in assay [7] was “inactive” in each case. The max activation in assay [10] is -10.6%.
Turning to `Cc1nc2sccn2c(=O)c1CCN1CCC(=C(c2ccc(F)cc2)c2ccc(F)cc2)CC1`, the Potency entry in [1], in assay [3], in assay [4], in [5], in assay [7] and in assay [9] was “inactive” each time. Besides, the Potency in assay [8] is 0.213 µM (active).
As to `CC(C)CCCCCOC(=O)CS`, the Potency result in assay [12], in [1], in assay [3], in assay [4], in assay [6] and in assay [7] was “inactive” each time. Besides, the Potency entry in assay [8] was “inactive”. In addition, the Potency in assay [13] is 25.2 µM (active); in [14] it was 71 µM (active).
Consider `Nc1ccc(C(=O)Oc2ccccc2)c(O)c1`, for which the Potency entry in assay [12], in assay [1], in [3], in assay [5], in assay [11] and in assay [8] was “inactive” each time. For the same molecule, the max activation in assay [10] was 0.405%. Further, the Potency in assay [7] is 11.5 µM (active).
Regarding `O=Cc1ccc(Cl)c([N+](=O)[O-])c1`, the Potency entry in [12], in assay [3], in assay [4], in assay [5] and in assay [8] was “inactive” each time. Besides, the Potency in assay [2] is 68.6 µM (active); in assay [13], 35.6 µM (active); in [6], 22.4 µM (active); in assay [14], 71 µM (active); in [7], 22.4 µM (active); in assay [9], 71 µM (active).
Consider `O=C(O)c1ccncc1`, for which the Potency entry in assay [1], in [2], in [3] and in assay [8] was “inactive” in each case.
